# This is a sample that favours compounds with a hit; in the whole collection about 10% have one here.
# ALDH1A1 inh: inhibitors of human aldehyde dehydrogenase 1A1. P00352. Purified ALDH1A1, NADH fluorescence, propionaldehyde substrate. Potency, µM (titrated, usually from 75.3 µM), usual class: inhibitors. 220,000 tested, 7.3% active. AID 1030; active = well fitted inhibition curve with a large enough effect, not every such curve was filed as active; inconclusive = small, poorly fitted or top-dose-only effect, or another doubt; inactive = no such curve, though single readings can be large or run the other way
# HPGD block: blocks human HPGD enzyme activity. purified HPGD, NADH fluorescence kinetic, PGE2 substrate. P15428. 150,000 tested, 4.3% active. Potency, µM, actives largely listed as inhibitors; active = well fitted inhibition curve with a large enough effect, not every such curve was filed as active; inconclusive = small, poorly fitted or top-dose-only effect, or another doubt; inactive = no such curve, though single readings can be large or run the other way
# Target sequence (P15428 whole entry, looked up): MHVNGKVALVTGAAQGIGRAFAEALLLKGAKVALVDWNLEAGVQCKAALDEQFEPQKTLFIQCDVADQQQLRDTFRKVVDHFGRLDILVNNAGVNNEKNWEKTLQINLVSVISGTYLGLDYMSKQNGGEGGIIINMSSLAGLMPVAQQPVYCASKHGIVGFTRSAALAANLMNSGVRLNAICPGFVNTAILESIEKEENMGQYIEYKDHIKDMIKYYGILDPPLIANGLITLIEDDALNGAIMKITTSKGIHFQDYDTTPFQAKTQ
#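 NADH formation kinetics: reaction with 30 uM PGE2 and 1 mM NAD+ (final), 20 nM enzyme, Tris-HCl pH 8 with Tween 20, after 15 min compound preincubation at room temperature. Fluorescence change, last versus first of five reads.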
# PNC assembly inh: perinucleolar compartment assembly inhibition; PC3M PTB-GFP, PNC prevalence imaging, 16 h; active compounds read low; activity change (PNC), negative = inhibition, % at 10 µM; 140,000 tested, 3.1% active;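 active = readout at or below -70, meaning at least 70% loss of cells showing the perinucleolar compartment, a nuclear body marking cancer cells; inconclusive = readout between -30 and a set limit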
#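 Compounds are pinned in duplicate onto adhered PC3M cells stably expressing GFP-tagged PTB and incubated 16 h at 37 C. Cells are then fixed, nuclei stained with Hoechst, and PNC-positive cells counted.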
# ALOX12 inhib: inhibitors of human 12-lipoxygenase (ALOX12); P18054; purified 12-hLO, xylenol orange hydroperoxide absorbance; Potency, µM (highest dose often 57.1 µM), hits mostly inhibitors; 150,000 tested, 0.12% active; also: nearly all actives have a fitted effect of over 55% in size
#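 Purified human 12hLO (150 nM final) was preincubated with compounds for 15 min at room temperature in 25 mM Hepes pH 7.0, 0.01% Triton X-100, then reacted with 40 uM arachidonic acid for 30 min. Hydroperoxide was detected with ferrous iron/xylenol orange.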
# aGal spleen mod: inhibitors or activators of human alpha-galactosidase in spleen homogenate. P06280. human spleen homogenate, 4MU-alpha-Gal fluorescence, 40 min. Potency, µM (titrated, usually from 80 µM), usual class: inhibitors. 240,000 tested, 0.008% active
#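 Spleen homogenate 1 ug + cpd (titration) + 4-MU-alpha-D-galactopyranoside 1 mM; 37C 40 min; 50 mM citrate/phosphate pH 5.0, 0.01% Tween-20; stop pH 10; fluorescence 365/440; AC50 via Hill.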
# GLA inh pH 4.5: alpha-galactosidase A (human) inhibition, pH 4.5; P06280; purified enzyme, 4-MU-alpha-Gal fluorescence, pH 4.5; 230,000 tested, under 10 active; activity change, negative = inhibition, % at 105 µM
# Numbers stand for hits; – = inactive; ? = inconclusive; · = no result shown; [ ] = remark or other dose. Unless noted, calls follow the shape of the dose curve; as a rule, active = well fitted curve in the direction sought with a large enough effect; inconclusive = small, poorly fitted or top-dose-only effect, or another doubt; inactive = no such curve, though single readings can be large; an effect the other way counts as inactive or inconclusive.
SMILES,ALDH1A1 inh,HPGD block,PNC assembly inh,ALOX12 inhib,aGal spleen mod,GLA inh pH 4.5
O=C(CSc1n[nH]c(-c2cc(Cl)ccc2Cl)n1)NCCN1C(=O)CSC1=O,–,16µM,–,–,–,–
Cn1cc(CN2CCc3ccccc3C2)c2ccccc21,14µM,–,–,–,–,–
CCC(C)NC(=O)[C@H](CSCc1ccccc1)N1Cc2ccccc2C1=O (stereo not given in full),–,–,-82,–,–,–
CC(C)CCNC(=O)[C@H](CSCc1ccccc1)N1Cc2ccccc2C1=O,–,–,–,–,–,–
COc1cccc(CNC(=O)CCl)c1,7.08µM,–,?,–,–,–
S=C(NNc1nc(Nc2ccccc2)nc(N2CCCCC2)n1)NC1CCCCC1,–,·,·,·,–,–
Cc1ccc(NC(=O)c2ccccc2-c2ccccc2C(=O)O)cc1,–,–,?,–,–,–
O=C(C1CCCN(Cc2ccccc2)C1)N1CCCCC1 (stereo not given),20µM,28µM,–,–,–,–
Cc1cc(=O)[nH]c(SCCOc2ccc(OC(C)C)cc2)n1,?,18µM,–,–,–,–
CC1C(=O)CCC2[C@]1(C)CCC1[C@]2(C)CC[C@@]2(C)C3CC(C)(C)CC[C@]3(C)CC[C@@]12C (stereo not given in full),–,–,·,–,–,–
Cc1ccccc1NC(=O)C(=O)N/N=C/c1cccc(Br)c1,–,–,-113.8,–,–,–
COc1ccccc1NC(=O)CN1CCC(n2nnc3cc(F)ccc32)CC1,–,–,–,–,–,–
N[C@@H](COC(c1cccc(F)c1)c1ccccc1OCc1ccccc1)C(=O)O (stereo not given in full),·,·,·,·,–,·
Cc1ccc(NC(=O)COC(=O)C(NS(=O)(=O)c2ccc(Cl)cc2)C(C)O)c(Br)c1 (stereo not given),3.5µM,–,?,–,–,–
O=c1c(-c2ccccc2)nc2cnc(N3CCOCC3)nc2n1-c1ccccc1,?,?,·,–,–,·
CC1=C(C(=O)OC(C)C)C(c2cccs2)n2ncnc2N1 (stereo not given),–,–,–,–,–,–
C#CCCCO/N=C1/C[C@@H](O)[C@@H](O)[C@@H]2[C@@H]3C(=O)N(CC)C(=O)[C@H]3CC[C@@H]12,–[13.5 µM],·,·,·,–[17.5 µM],·
CCCCN1CNC(=S)N(c2ccc(C(=O)OCC)cc2)C1,–,–,–,–,–,–
N#Cc1c(-c2ccco2)cc(-c2cccnc2)nc1N,?,·,–,–,?,–
Cc1cc(SCC(=O)Nc2cccc(S(N)(=O)=O)c2)c(C)cc1Br,–,·,·,·,–,–
COc1ccc(-n2c(O)c(/C=N/Nc3nc(C)cc(C)n3)c3ccccc3c2=O)cc1OC,0.79µM,·,·,·,–,–
N#CC(Nc1ccccc1)c1ccccc1OCc1ccccc1 (stereo not given),17.8µM,–,–,–,–,–
CNC(=O)C1=C(C)n2c(nc3ccccc32)NC1c1ccc(OC)cc1 (stereo not given),–,–,-113.8,–,–,–
O=C(Nc1ccc(NC(=O)c2ccc(S(=O)(=O)c3ccccc3)cc2)cc1)c1ccccc1,–,?,?,–,–,–
O=C(CN1CCN(S(=O)(=O)c2cc(Cl)ccc2Cl)CC1)Nc1ccc2c(c1)OCCO2,8.91µM,–,–,–,–,–
SMILES,ALDH1A1 inh,HPGD block,PNC assembly inh,ALOX12 inhib,aGal spleen mod,GLA inh pH 4.5
Cc1ccc(C2C(C(N)=S)=C(N)OC3=C2C(=O)CC(C)(C)C3)cc1 (stereo not given),14µM,–,?,–,–,–
CN1CCN(c2nc3ccccc3nc2C(C#N)C(=O)OC2CCCCC2)CC1 (stereo not given),16µM,–,–,–,–,–
Cc1[nH]c(=O)[nH]c(=O)c1S(=O)(=O)Nc1ccc(Oc2ccccc2)cc1,–,–,?,–,–,–
COC(=O)c1ccc(NC(=O)CN2C(=O)CCC2=O)cc1,?,32µM,–,–,–,–
COc1ccccc1NS(=O)(=O)c1cccc(C(=O)N/N=C(\C)c2ccc3c(c2)OCCO3)c1,25.1µM,–,–,–,–,–
Cc1noc2c1C(c1ccc(N(C)C)cc1)C1=C(CC(C)(C)CC1=O)N2 (stereo not given),22µM,–,–,–,–,–
O=C(N=C1c2ccccc2CN1c1cccc(Cl)c1)c1cccnc1,–,–,–,–,–,–
C=CCn1c(SCC(N)=O)nnc1-c1cccc(Br)c1,–,–,?,–,–,–
COc1cc(/C=N/NC(N)=S)ccc1OCC(=O)Nc1ccc(C)cc1,25µM,–,–,–,–,–
Cc1[nH]c2ccccc2c1C(=O)CSc1nc2cc(S(=O)(=O)N3CCCCC3)ccc2o1,–,–,?,–,–,–
